# Reference: PubChem BioAssay (NCI)
# This is part of a sample that, as a whole, favours compounds with a hit. Of some 83,000 tested, about 20% had one in any assay.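 In brief: 96-well plates, 48 h treatment, single concentration, percent growth endpoint.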 Calls of active or inactive are those of the source. Rule for the calls: active = growth percent below 10; inactive = the rest.
# System: MDA-MB-468 breast
# Experiment: NCI-60 one-dose screen, 48 h (100 = growth as untreated, 0 = no growth, -100 = all killed)
# Details: 10 µM unless noted
row,Structure (SMILES),growth
1,C=C1C(=O)O[C@@H]2C[C@@H](C)CCC(=O)[C@](C)(OC(C)=O)C[C@H](OC(=O)/C(C)=C\C)[C@@H]12,32.7% (inactive)
2,N#CC1c2ccccc2C=CN1C(=O)N(c1ccccc1)c1ccccc1 (stereo not drawn),5.11% (active)
3,O=C(Cn1c(C(=O)c2ccccc2)nc2ccccc21)c1ccc(F)cc1,35.1% (inactive)
